Screening results from PubChem BioAssay.
Luciferase inh – Photinus pyralis luciferase inhibition; purified P. pyralis luciferase, luminescence, biochemical; Potency, µM (titrated, usually from 115 µM), hits mostly inhibitors; actives 2.5% (n = 76,000); AID 1347043; further: nearly all actives have a fitted effect of over 65% in size
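Cell-free enzyme assay, 10nM P. pyralis luciferase, luciferin and ATP each at 10uM. Inhibition profiled over a 6-point titration, read as luminescence.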
3T3 cytotox – cytotoxic compounds in NIH 3T3 cells. NIH 3T3 viability, CellTiter-Glo ATP luminescence, 48-72 h. Potency, µM (highest dose often 96.7 µM), without a hit: at the highest dose activity change, negative = cytotoxicity, most hits filed as inhibitors. actives 4.3% (n = 94,000). AID 1345082; further: nearly all actives have a fitted effect of over 55% in size
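NIH 3T3 cells at 400 cells/well received 23 nL of compound by pintool and were incubated 48 or 72 h at 37 °C. Viability was read as ATP-coupled CellTiter-Glo luminescence.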
HEK cytotox – cytotoxic compounds in HEK 293 cells. HEK 293 viability, ATP luminescence (CellTiter-Glo), 48-72 h. Potency, µM (highest dose often 115 µM), inactives show at the highest dose activity change, negative = cytotoxicity, actives largely listed as inhibitors. actives 6.6% (n = 94,000); further: nearly all actives have a fitted effect of over 60% in size
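HEK 293 seeded at 250 cells/well receive compound via pintool. After 48 or 72 hr at 37 degree Celsius, 5% CO2 and 95% humidity, CellTiter-Glo is dispensed and luminescence read following 10 min at room temperature.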
hNpr1 antagonist – blocks ANP-stimulated signaling of human Npr1 receptor. actives 1.6% (n = 76,000). HEK293 hNpr1 GloSensor cGMP, ANP-stimulated luminescence. Potency, µM (series often up to 46.3 µM), for the others: at the top dose activity change, negative = inhibition, most hits filed as inhibitors. AID 1347048; calls by dose curve; further: nearly all actives have a fitted effect of over 60% in size
Target sequence (P16066 whole entry, looked up): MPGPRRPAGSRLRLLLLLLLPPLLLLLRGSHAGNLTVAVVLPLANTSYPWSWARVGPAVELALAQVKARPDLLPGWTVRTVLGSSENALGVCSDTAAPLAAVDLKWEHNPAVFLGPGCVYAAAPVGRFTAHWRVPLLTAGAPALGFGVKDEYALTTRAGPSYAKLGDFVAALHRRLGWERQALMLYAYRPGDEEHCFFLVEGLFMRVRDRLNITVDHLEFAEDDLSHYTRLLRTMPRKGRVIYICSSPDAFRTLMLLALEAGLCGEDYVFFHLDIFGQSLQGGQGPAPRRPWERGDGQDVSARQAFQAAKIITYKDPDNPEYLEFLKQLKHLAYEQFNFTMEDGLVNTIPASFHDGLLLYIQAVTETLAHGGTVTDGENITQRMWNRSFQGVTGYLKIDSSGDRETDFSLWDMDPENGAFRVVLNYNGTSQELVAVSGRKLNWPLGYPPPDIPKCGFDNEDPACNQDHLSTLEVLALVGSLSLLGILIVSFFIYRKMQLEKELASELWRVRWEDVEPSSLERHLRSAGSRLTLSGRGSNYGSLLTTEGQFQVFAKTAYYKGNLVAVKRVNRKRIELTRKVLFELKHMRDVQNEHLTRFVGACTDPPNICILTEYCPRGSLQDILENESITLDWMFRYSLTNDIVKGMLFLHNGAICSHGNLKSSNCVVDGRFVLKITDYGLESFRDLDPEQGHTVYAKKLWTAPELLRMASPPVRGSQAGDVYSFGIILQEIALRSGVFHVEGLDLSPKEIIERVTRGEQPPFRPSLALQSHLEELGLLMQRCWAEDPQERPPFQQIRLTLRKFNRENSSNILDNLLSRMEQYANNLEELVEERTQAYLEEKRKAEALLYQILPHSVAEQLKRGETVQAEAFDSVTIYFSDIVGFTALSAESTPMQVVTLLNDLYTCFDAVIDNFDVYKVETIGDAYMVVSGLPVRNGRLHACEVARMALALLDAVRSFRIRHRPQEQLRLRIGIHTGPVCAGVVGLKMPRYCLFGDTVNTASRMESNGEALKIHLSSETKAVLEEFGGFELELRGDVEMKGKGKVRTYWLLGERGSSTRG
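Compound pre-incubated 30 min at room temperature on GloSensor-loaded HEK293 cells stably carrying hNpr1 and the pGS-40F cGMP biosensor. Stimulation uses hNppA at 0.1 nM final; luminescence is taken at baseline and 20 min post-agonist.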
An asterisk follows results filed as active; i = inactive; ? = inconclusive; . = no result given; [ ] = dose if it differs, or a comment. Rows were chosen to be rich in hits. Some 11% of all compounds tested hit in one or more screens of this group. Unless noted, the call rests on the fitted dose curve; in most records, active means well fitted curve in the direction sought with a large enough effect; inconclusive means small, poorly fitted or top-dose-only effect, or another doubt; inactive means no such curve, though single readings can be large; an effect the other way counts as inactive or inconclusive. On the % scale 0 is the no-effect control and ±100 the full control effect; potency means the concentration at half of the fitted maximal effect.

SMILES	Luciferase inh	3T3 cytotox	HEK cytotox	hNpr1 antagonist
Cc1ccc(F)cc1S(=O)(=O)N(C)CC1CCOCC1	i	1%	5%	-2%
O=C1CC2(CCN(Cc3ccsc3)CC2)Oc2ccccc2N1c1ccccc1	i	?	?	-13%
O=C(COc1ccc(F)cc1)N1CC(c2noc(COc3ccccc3)n2)C1	i	?	?	-17%
Cc1ccc(-c2cccc(CN3CCCC3C(=O)NC3CCCC3)c2)cc1Cl (centres undefined)	.	?	35µM*	.
CCc1ccc(NC(=O)c2ccc3c(c2)N(CC)C2CCCCN2C3=O)cc1 (centres undefined)	?	?	25µM*	-9%
COc1ccc(C(=O)N[C@@H]2CCC[C@@H]2C(=O)NCc2ccccn2)cc1	i	-9%	0%	2%
Cc1cccnc1C(C)n1cc(-c2ccccc2-c2ccco2)nn1 (centres undefined)	i	-26%	-25%	6%
Cc1ccc(Cl)cc1N1CCN(C(=O)CN2CC3CC(C2)[C@H]2CCCC(=O)N2C3)CC1 (some centres undefined)	i	-16%	?	0%
Cc1cc(C)c(CNC(=O)c2cc(-c3ccccc3C)cc3c2OCCN3C)c(=O)[nH]1	i	45µM*	89µM*	-30%[70.6 µM]
CC(C)CNc1nccc(C2(c3ccccc3Cl)CCNCC2)n1	i	28µM*	25µM*	-6%
COCCCNC(=O)C1CCCN1Cc1cccc(-c2ccc(C)c(Cl)c2)c1 (centres undefined)	.	40µM*	?	.
COc1ccc(-c2noc(-c3nc(-c4cc(OC)c(OC)c(OC)c4)no3)n2)cc1	i	-14%	-3%	8%
CCCC1=Nc2cc(C(=O)NCCc3ccccc3)ccc2Sc2ccc(C)cc21	i	-48%	?	-12%
COc1ccccc1Nc1ccnc(N2CCC(NC(=O)c3ccccc3F)CC2)n1	.	-27%	?	.
O=C1CCN(C(=O)c2ccccc2)CCCC(C(=O)N2CCN(Cc3ccccc3F)CC2)CCN1 (centres undefined)	i	i	4%	3%
CCCCOc1ccc(C(=O)N2CCC[C@H]2c2nc(-c3ccc(F)cc3)no2)cc1	i	?	?	-10%
COc1ccc(N2CC(C(=O)NCc3cccs3)NC2=O)cc1 (centres undefined)	i	-21%[138 µM]	-26%[172 µM]	15%[70.6 µM]
COc1ccc(-c2cc(N3CCCN(C(=O)C4(c5ccc(OC)cc5)CC4)CC3)n[nH]2)cc1	i	?	45µM*	?
O=C(O)Cn1ccc2cc(OCc3cccc(-c4ccc(F)cc4F)c3)cnc21	20µM*	-3%[138 µM]	?	4%[70.6 µM]
COc1ccc(-c2noc(-c3nc(Cc4cccc(F)c4)no3)n2)cc1	i	-9%	1%	-10%
COc1ccc2cc1Nc1ccc(cc1)C[C@H](NCC1CC1)C(=O)N(C)[C@@H](C(=O)NCc1ccccc1)C2	i	-11%	?	-14%
CC#CCn1cc2c3c(cccc31)[C@H](CC(C)C)N[C@H](C(=O)NCc1ccco1)C2	i	89µM*	?	-10%[70.6 µM]
COC(=O)c1ccc2nc(C[C@@H]3C[C@@H](C(C)C)[C@H](CNC4CCOCC4)C=C3C)[nH]c2c1	i	?	?	1%
O=C(Nc1ccc(F)cc1)N1CC[C@H]2COC(=O)N2c2cc(F)ccc2C1	56µM*	?	-8%[172 µM]	4%[70.6 µM]
O=C(Cn1nc2c(cc1=O)CCCCC2)NCCn1ccc2c(Cl)cccc21	i	?	79µM*	-22%
O=C1COc2ccc(-c3ccccc3)nc2CN1Cc1ccccc1F	i	?	?	-11%[70.6 µM]
O=C(c1cc2cc(F)ccc2[nH]1)N1CCC(CO)(CCCc2ccccc2)CC1	i	?	?	-15%
COCC(=O)NC[C@@H]1C=C(C)[C@H](Cc2nc3ccccc3n2C)C[C@H]1C(C)C	i	50µM*	56µM*	?
CN(Cc1ccc(F)cc1)S(=O)(=O)c1cccs1	i	-27%[138 µM]	79µM*	6%[70.6 µM]
O[C@@H]1C[C@@H](c2nc(-c3ccc(F)cc3)no2)N(Cc2ccncc2)C1	63µM*	?	71µM*	?
